Screens (PubChem BioAssay)
Only some compounds are listed: those with a hit (about 7.4% of all), similar ones and a draw of the others.
M1 ag – M1 muscarinic receptor agonism; actives 3% (n = 64,000); B-score at 10 µM; CHO-M1 cells, Fluo-4 calcium fluorescence, agonist mode; hits give high values; AID 626;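 active = fluorescence rise, raw or as B-score row- and column-corrected plate score, outside the 99.7% band of its plate's samples, either direction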
hDAT+cocaine – human DAT dopamine uptake with cocaine, either direction; Q01959; LLC-PK1 hDAT cells, [14C]-dopamine uptake with cocaine IC80; actives deviate in either direction; B-score at 10 µM; actives 1.3% (n = 110,000); AID 449768;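 active = Z score or B-score, a plate-position-corrected score, falls beyond the plate's 99.7% confidence bounds, in either direction; inactive = both scores lie inside the 99.7% bounds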;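 also: scored against the spread of the other compound wells on the same plate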
FXIIa inh mix – blocks human factor XIIa in pooled compound mixtures; actives 0.2% (n = 62,000); purified FXIIa, fluorogenic substrate; inhibition, % at 5 µM; P00748;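 also: 0% = enzyme without compound and 100% = no enzyme blank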
M1 antagonist – antagonists of rat M1 muscarinic receptor; B-score at 10 µM; actives 3.4% (n = 64,000); CHO-M1 cells, Fluo-4 calcium, ACh EC80 antagonist mode; hits give low values; P08482; AID 628;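 active = calcium fluorescence response, raw or row-and-column corrected B-score, differing from the plate sample mean either way at a set confidence level, mostly lower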
FXIa mix inh – blocks human factor XIa in pooled compound mixtures | actives 0.19% (n = 62,000) | P03951 | inhibition, % at 5 µM | purified FXIa, fluorogenic substrate;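 also: each value is inhibition by a whole ten-compound pool holding the compound; 0% = enzyme with no mixture and 100% = wells lacking enzyme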
D1 mod – allosterically modulates the human D1 dopamine receptor. B-score at 10 µM. actives 5.9% (n = 58,000). P21728. HEK293 D1, CRE-luciferase, dopamine EC30 potentiation; actives deviate in either direction. AID 641;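 active = luminescence count or its row- and column-corrected plate score outside the 99.7% band of the plate's sample wells, on either side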
Target sequence (P21728 whole entry, looked up): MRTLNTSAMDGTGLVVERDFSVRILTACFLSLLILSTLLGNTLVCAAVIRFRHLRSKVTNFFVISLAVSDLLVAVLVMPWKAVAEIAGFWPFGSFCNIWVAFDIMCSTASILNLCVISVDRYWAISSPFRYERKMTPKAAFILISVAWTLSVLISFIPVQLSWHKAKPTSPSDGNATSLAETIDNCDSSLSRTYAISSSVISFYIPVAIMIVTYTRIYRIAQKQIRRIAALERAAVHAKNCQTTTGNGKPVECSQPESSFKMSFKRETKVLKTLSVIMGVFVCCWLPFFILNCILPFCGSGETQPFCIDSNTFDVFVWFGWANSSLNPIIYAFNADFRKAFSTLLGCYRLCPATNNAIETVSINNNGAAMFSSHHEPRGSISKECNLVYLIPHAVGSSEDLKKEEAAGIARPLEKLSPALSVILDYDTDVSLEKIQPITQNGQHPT
M1 agonist conf – rat M1 muscarinic agonism, confirmation; shares compounds with M1 ag; CHO-M1 cells, Fluo-4 calcium fluorescence, agonist mode; actives lie on both sides; fluorescence change (max-min) at 10 µM; actives 19% (n = 1,700); AID 1488;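 active = fluorescence change differs from the solvent-only DMSO control mean at a set confidence level in both duplicate runs; inconclusive = differs from solvent-only control mean in just one of two runs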;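 also: an EC20 dose of acetylcholine follows compound addition during the same imaging run; raw fluorescence intensity difference in instrument units with no normalization to controls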
M4 ag counter – activates rat M4 receptor in counter-screen for M1 agonists; CHO M4/Gqi5 cells, Fluo-4 calcium fluorescence, agonist mode; actives lie on both sides; actives 9% (n = 1,700); shares compounds with M1 ag; fluorescence change (max-min) at 10 µM; AID 1741;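 active = fluorescence change differing from the plate's solvent-only control wells at 99.7% confidence in both duplicates, whether higher or lower; inconclusive = differs from solvent controls in only one of two duplicates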
An asterisk follows results filed as active; u = inconclusive; x = not tested or not shown. Rule as the data show it, unless noted: active = inhibition above about 20% (passing the limit was not always enough); inactive = the rest.

SMILES	M1 ag	hDAT+cocaine	FXIIa inh mix	M1 antagonist	FXIa mix inh	D1 mod	M1 agonist conf	M4 ag counter
O=C(Cn1nnc(-c2ccccc2F)n1)Nc1ccc2c(c1)OCO2	5.7*	-1.8	2	-0.077	7	-0.14	u	-62
c1ccc2c(c1)C(=NCC1CCCO1)NC2=NCC1CCCO1 (stereo not given)	0.32	-0.83	9	0.61	2	-0.83	x	x
Cc1ccc(NC(=O)Cc2nn(C)c(=O)c3ccccc23)cc1F	5.5*	-0.0042	20*	-2.3	14	x	-5.1	u
COn1c(=O)c(-c2ccc(Cl)cc2)[n+]([O-])c2ccccc21	-0.23	0.35	4	-0.17	10	0.48	x	x
O=c1c2c3nc4ccccc4nc3n(-c3ccc4c(c3)OCCO4)c2ncn1C1CCCC1	0.12	0.088	4	0.19	2	-0.93	x	x
CCN(CC(=O)NCCc1ccc(S(N)(=O)=O)cc1)Cc1nc2cc(OC)c(OC)cc2c(=O)[nH]1	x	-0.64	x	x	x	x	x	x
COc1ccccc1N1CCN(c2nc(-c3ccccc3)cc(C(F)(F)F)n2)CC1	0.78	-0.26	7	-1.1	3	x	x	x
COC(=O)c1cc2ccccc2c(-c2c(OC)c(C(=O)OC)cc3ccccc23)c1OC	x	1	x	x	x	x	x	x
CC(=O)N1CCc2cc(S(=O)(=O)Nc3cccc(C(F)(F)F)c3)ccc21	5.1*	-1.3	6	-0.98	3	-1.3	-11	-34
CC1CCCN(C(=O)CSCC(=O)N=c2sc3ccccc3n2C)C1 (stereo not given)	0.75	2.7*	-23	0.56	9	0.45	x	x
Cc1cc(Cl)c2c(c1)[C@]1(C(=O)N2)[C@@H]2C(=O)N(Cc3ccccc3)C(=O)[C@@H]2[C@@H]2CCCN21	0.75	0.28	3	0.021	10	0.019	x	x
CCOC(=O)Nc1cc(OC)c(OC)cc1Cc1nccc2cc(OC)c(OC)cc12	1.9	1.8	7	-0.94	-2	3.5	x	x
Cc1c(Cl)ccc2c1NC(=O)C21NC(CCC(N)=O)[C@H]2C(=O)N(c3ccc(Cl)cc3)C(=O)[C@H]21 (stereo not given in full)	0.42	-0.35	1	1.8*	-4	-0.47	x	x
O=C(NCc1ccco1)C(Cc1ccccc1)N1C(=O)C2C3C=CC(C3)C2C1=O (stereo not given)	4.5*	0.6	-13	-0.89	-1	-1.2	u	-45
CCOC(=O)c1c(N)n(CCOC(=O)c2cccs2)c2nc3ccccc3nc12	9.8*	1.6	9	-1	-2	0.78	-2.5	-37
COc1ccc(CCNc2ncnc3c2oc2ccccc23)cc1OC	7.1*	-0.82	8	-4.1*	6	-3.5	17	4.6
COc1ccc(CC(=O)Nc2cccc(-c3nnc(-c4cccc(C)c4)o3)c2)cc1OC	6.6*	3.1*	4	-7.3*	24	-2.7*	-20	u
COc1ccc(-c2nc(Cn3c(SCc4ccc(F)cc4)nc4ccncc43)c(C)o2)cc1OC	x	3.1*	x	x	x	x	x	x
Cn1c(-c2cccc(OCc3ccccc3)c2)nc2c1c(=O)[nH]c(=O)n2Cc1ccccc1	x	-0.11	x	x	x	x	x	x
Cc1ccc(-c2nn(CC(=O)NC(C)c3ccccc3)c(=O)c3ccccc23)cc1 (stereo not given)	x	-0.22	x	x	x	x	x	x
CN(C)CCN1C(=O)C(O)=C(C(=O)c2ccco2)C1c1ccccc1F (stereo not given)	-0.7	0.034	6	0	6	0.025	x	x
O=C(c1cnn2ccccc12)N1CCN(C2CCCCC2)CC1	x	0.24	x	x	x	x	x	x
O=C(CN1CCN(C2CCCCC2)CC1)NCCC1=CCCCC1	13*	-0.0024	-10	-0.37	6	0.35	94*	-46
CCOC(=O)N1CCN(C(=O)c2cccn3c(=O)c4sccc4nc23)CC1	-1.2	-0.34	4	0.015	-5	-0.051	x	x
CCn1c(SCC(=O)OC)nnc1-c1ccncc1	x	0.55	x	x	x	x	x	x
O=C(NCCn1cccc1)c1cccc2ccccc12	5.7*	-1.2	-12	-0.013	2	-0.22	-31*	-54
Nc1nnc(SCc2cccc(C(F)(F)F)c2)s1	1.6*	-2.7*	16	0.97	6	0.13	-11	u
Brc1cccc(-c2nnc3n2CCCCC3)c1	-0.28	0.37	4	-0.21	6	-1.2	x	x
